# According to PubChem BioAssay:
# Active and inactive are the calls of the source. Unless noted, no rule for the calls is given here.
# Experiments:
# [1] = compounds binding Alexa647 anti-His antibody – biochemical, small-molecule microarray, 635 nm fluorescence, artefact control for SMM control protein annotation, primary screen (AID 1128); conditions: higher = more signal;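 also: score merges feature fluorescence with signal-to-noise for each printed compound spot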
# [2] = tested on: Human papillomavirus type 1a E7 protein (residues 1-88); experiment: HPV1a E7 small-molecule binders, primary screen, biochemical, small-molecule microarray, residues 1-88, 635 nm (AID 1129); conditions: small-molecule microarray binding, fluorescence 635 nm; higher = more signal
# [3] = biological target: Focal adhesion kinase 1 (Homo sapiens) (UniProt Q05397); experiment: PTK2 protein binding on printed compound slides – biochemical, small-molecule microarray, 635/667 nm fluorescence, BSA, DTT, primary screen (AID 1130); conditions: 635 nm fluorescence, higher = more signal;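 also: composite of spot emission at 667 nm and signal to noise over triplicate slides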
# [4] = tested on: Fibrinogen (Alexa647-labelled); experiment: Alexa647-fibrinogen binding to printed small molecules – biochemical, small-molecule microarray, 635/667 nm fluorescence, artefact control for SMM control-protein annotation, profiling panel (AID 1131); conditions: fibrinogen-A647 binding fluorescence, higher = more signal;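 also: z-score merges 667 nm fluorescence with per-spot signal-to-noise over triplicate slides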
# [5] = biological target: Follistatin (Homo sapiens) (UniProt P19883); experiment: FST protein binding to printed compounds – biochemical, small-molecule microarray, 635/667 nm fluorescence, primary screen (AID 1132); conditions: 635 nm fluorescence, higher = more signal
# [6] = biological target: Fibroblast growth factor 2 (Homo sapiens) (UniProt P09038); experiment: basic fibroblast growth factor binding to printed compounds – biochemical, small-molecule microarray, 635/667 nm fluorescence, primary screen (AID 1133); conditions: FGF2, fluorescence 635/667, higher = more signal
# [7] = JC-1 mitochondrial potential readout, lung cancer cells – cell-based, A549, JC-1 fluorescence, basal, 24 h, 100 nL, profiling panel (AID 1138); conditions: higher = more signal;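 also: A549 lung adenocarcinoma cells under basal conditions with no added stimulus; test concentration not given here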
# Lefty1 = Lefty1 protein binding to printed compounds – biochemical, small-molecule microarray, 635/667 nm fluorescence, primary screen (AID 1139); conditions: fluorescence 635/667, higher = more signal
# [8] = tested on: wheat germ agglutinin (Triticum aestivum), Alexa647-labelled; experiment: Alexa647-WGA lectin binding to printed small molecules – biochemical, small-molecule microarray, 635/667 nm fluorescence, artefact control for SMM control-protein annotation, profiling panel (AID 1140); conditions: WGA-A647 binding, 635 nm fluorescence, higher = more signal;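 also: score merges 667 nm feature emission with signal to noise over triplicate slides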
# [9] = biological target: Luciferin 4-monooxygenase (Photinus pyralis) (UniProt P08659); experiment: inhibition of purified Photinus pyralis luciferase – biochemical, luminescence, purified enzyme, 2006 set, primary screen (AID 1141); conditions: purified firefly luciferase, SteadyGlo luminescence, 30 min; higher = more signal, called active from +8 up or from −8 down;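 also: cell-free assay with purified firefly luciferase at 100 ng per well in PBS; test concentration not given here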
# [10] = tested on: Wnt5a (protein binding on small-molecule microarray); experiment: small molecules binding Wnt5a protein – biophysical, small-molecule microarray, 635/667 nm fluorescence, primary screen (AID 1142); conditions: 635 nm fluorescence, higher = more signal;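 also: fluorescence read at 667 nm with signal to noise per printed feature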
# [11] = ATP-based viability of Huh7 replicon cells – cell-based, CellTiter-Glo luminescence, basal, 48 h, cytotoxicity control for HCV replication inhibitor project, primary screen (AID 1143); conditions: higher = more signal, called active from +8 up or from −8 down;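 also: Huh7 hepatoma cells carrying a hepatitis C replication reporter with no stimulus; test concentration not given here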
# [12] = Pseudomonas biofilm growth suppression – PAO1 strain, BacTiter-Glo luminescence, LB-PBS, primary screen (AID 1144); conditions: P. aeruginosa PAO1 biofilm, 12 h, higher = more signal
# [13] = basal CRE-LacZ reporter activity in PC12 – cell-based, unstimulated, primary screen (AID 1145); conditions: no forskolin, luminescence, 4.5 h, higher = more signal, called active from +8 up or from −8 down
# [14] = forskolin-driven CRE-LacZ activity in PC12 – cell-based, CRE-LacZ reporter, forskolin-stimulated, primary screen (AID 1146); conditions: luminescence, 4.5 h, higher = more signal, called active from +8 up or from −8 down;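 also: PC12 cells with 6xCRE LacZ reporter stimulated by forskolin 10 µM; beta-galactosidase reporter signal reflecting CREB driven transcription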
# [15] = biological target: Streptavidin (Streptomyces avidinii) (UniProt P22629); experiment: compounds binding control protein streptavidin – biophysical, small-molecule microarray, 635/667 nm fluorescence, artefact control for SMM compound annotation, primary screen (AID 1147); conditions: higher = more signal;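 also: signal reflects streptavidin binding to arrayed compounds as a control protein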
# [16] = probe aInhba binding on compound microarray – biochemical, small-molecule microarray, 635/667 nm fluorescence, primary screen (AID 1148); conditions: higher = more signal;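 also: score merges 667nm spot fluorescence with signal-to-noise for antibody binding to printed compounds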
# Torsin-1A (Homo sapiens) [17] = biological target: Torsin-1A (Homo sapiens) (UniProt O14656); experiment: TOR1A wild-type binding on microarray – cell lysate, small-molecule microarray, lysate, 635/667 nm, primary screen (AID 1149); conditions: COS7 hTOR1A-WT lysate, 635 nm fluorescence, higher = more signal
# Torsin-1A (Homo sapiens) [18] = biological target: Torsin-1A (Homo sapiens) (UniProt O14656); experiment: torsin A mutant lysate binding on microarrays – cell lysate, small-molecule microarray, COS7 lysate, 635/667 nm fluorescence, primary screen (AID 1150); conditions: COS7 hTOR1A mutant lysate, 635 nm fluorescence, higher = more signal;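 also: score pools 667 nm emission and signal to noise measuring lysate protein binding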
# [19] = tested on: Sonic hedgehog protein (Shh); experiment: Sonic hedgehog microarray binding compounds – biochemical, small-molecule microarray, 635/667 nm fluorescence, primary screen (AID 1151); conditions: 635 nm fluorescence, higher = more signal;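 also: Shh protein binding to compounds spotted on small-molecule microarray slides; score combines spot fluorescence intensity with signal-to-noise across triplicate slides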
# Sequence of Focal adhesion kinase 1 (Homo sapiens) (Q05397 whole entry, looked up): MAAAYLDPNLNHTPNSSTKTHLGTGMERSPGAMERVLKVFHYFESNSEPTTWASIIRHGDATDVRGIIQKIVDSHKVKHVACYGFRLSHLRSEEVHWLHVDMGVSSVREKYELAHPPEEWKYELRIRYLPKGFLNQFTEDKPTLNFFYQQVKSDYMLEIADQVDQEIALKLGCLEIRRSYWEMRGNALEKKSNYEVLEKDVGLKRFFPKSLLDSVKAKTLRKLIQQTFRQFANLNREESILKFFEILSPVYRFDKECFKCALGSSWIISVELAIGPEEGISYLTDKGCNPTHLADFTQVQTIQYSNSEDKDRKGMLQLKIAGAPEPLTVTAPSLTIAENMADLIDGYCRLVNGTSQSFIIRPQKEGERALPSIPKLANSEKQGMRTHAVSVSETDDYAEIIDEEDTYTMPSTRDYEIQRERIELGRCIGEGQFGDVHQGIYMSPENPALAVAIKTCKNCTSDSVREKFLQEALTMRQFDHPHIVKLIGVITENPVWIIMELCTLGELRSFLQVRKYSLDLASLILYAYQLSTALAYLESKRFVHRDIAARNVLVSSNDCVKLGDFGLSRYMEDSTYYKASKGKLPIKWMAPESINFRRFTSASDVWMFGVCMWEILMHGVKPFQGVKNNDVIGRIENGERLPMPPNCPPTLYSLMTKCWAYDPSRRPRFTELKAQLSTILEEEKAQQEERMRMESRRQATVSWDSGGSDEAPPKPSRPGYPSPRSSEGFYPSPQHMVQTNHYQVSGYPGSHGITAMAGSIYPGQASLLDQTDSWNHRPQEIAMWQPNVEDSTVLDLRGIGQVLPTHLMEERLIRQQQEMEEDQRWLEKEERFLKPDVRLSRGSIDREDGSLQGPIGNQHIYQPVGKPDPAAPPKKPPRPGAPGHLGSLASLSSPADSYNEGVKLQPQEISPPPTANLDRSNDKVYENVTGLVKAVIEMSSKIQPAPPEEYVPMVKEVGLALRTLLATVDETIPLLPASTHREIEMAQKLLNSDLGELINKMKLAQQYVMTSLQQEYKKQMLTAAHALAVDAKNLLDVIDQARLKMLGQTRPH
# Sequence of Streptavidin (Streptomyces avidinii) (P22629 whole entry, looked up): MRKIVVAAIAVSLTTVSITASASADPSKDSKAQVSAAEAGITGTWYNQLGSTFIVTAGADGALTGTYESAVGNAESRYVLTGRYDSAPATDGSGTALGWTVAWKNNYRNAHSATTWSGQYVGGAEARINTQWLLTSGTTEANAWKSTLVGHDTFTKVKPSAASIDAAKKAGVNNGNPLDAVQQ
# Sequence of Torsin-1A (Homo sapiens) (O14656 whole entry, looked up): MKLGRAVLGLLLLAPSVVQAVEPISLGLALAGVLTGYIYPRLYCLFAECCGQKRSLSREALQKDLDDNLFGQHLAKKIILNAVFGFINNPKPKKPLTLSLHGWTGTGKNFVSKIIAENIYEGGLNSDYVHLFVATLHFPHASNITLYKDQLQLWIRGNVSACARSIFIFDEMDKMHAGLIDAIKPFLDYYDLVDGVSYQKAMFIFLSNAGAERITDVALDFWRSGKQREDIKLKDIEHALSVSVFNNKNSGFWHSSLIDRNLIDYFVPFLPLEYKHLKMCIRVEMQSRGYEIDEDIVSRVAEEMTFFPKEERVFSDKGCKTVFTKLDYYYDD
# Sequence of Luciferin 4-monooxygenase (Photinus pyralis) (P08659 whole entry, looked up): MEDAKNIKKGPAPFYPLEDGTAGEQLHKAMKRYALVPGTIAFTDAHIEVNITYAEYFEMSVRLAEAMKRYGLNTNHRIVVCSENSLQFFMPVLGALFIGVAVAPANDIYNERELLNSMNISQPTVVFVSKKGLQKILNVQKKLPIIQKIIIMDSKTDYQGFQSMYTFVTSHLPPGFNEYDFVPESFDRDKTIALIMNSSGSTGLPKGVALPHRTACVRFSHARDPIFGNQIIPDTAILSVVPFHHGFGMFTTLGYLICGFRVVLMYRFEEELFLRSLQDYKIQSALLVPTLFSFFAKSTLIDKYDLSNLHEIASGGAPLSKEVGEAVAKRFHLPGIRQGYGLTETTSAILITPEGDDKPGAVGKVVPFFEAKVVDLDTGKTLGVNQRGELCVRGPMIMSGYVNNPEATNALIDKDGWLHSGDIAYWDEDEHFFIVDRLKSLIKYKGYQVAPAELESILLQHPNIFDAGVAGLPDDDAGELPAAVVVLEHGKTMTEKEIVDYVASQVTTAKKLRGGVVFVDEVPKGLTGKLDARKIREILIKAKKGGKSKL
# Sequence of Fibroblast growth factor 2 (Homo sapiens) (P09038 whole entry, looked up): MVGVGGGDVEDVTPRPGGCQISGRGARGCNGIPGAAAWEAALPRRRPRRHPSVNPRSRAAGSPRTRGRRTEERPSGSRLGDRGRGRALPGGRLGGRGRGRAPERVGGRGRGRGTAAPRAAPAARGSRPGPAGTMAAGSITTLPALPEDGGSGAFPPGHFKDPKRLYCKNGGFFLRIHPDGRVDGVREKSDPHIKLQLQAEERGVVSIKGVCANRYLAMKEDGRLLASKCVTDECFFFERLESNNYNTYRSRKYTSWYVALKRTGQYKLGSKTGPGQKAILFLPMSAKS
# Sequence of Follistatin (Homo sapiens) (P19883 whole entry, looked up): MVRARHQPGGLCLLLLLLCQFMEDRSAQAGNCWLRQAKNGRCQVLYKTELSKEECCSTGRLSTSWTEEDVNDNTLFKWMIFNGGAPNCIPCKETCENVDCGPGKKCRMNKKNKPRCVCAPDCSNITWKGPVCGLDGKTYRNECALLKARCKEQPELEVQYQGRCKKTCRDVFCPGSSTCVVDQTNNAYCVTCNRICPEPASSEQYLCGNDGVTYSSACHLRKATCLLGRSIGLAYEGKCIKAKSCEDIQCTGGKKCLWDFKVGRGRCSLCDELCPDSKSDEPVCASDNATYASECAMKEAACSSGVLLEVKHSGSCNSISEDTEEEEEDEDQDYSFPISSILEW
Compound,composite z-score [1],composite z-score [2],composite z-score [3],composite z-score [4],composite z-score [5],composite z-score [6],z-score [7],composite z-score (Lefty1),composite z-score [8],z-score [9],composite z-score [10],z-score [11],z-score [12],z-score [13],z-score [14],composite z-score [15],composite z-score [16],composite z-score (Torsin-1A (Homo sapiens) [17]),composite z-score (Torsin-1A (Homo sapiens) [18]),composite z-score [19]
CC(C)=CCCC(C)=CCON=C1C[C@@H](O)[C@@H](O)[C@@H]2[C@@H]3C(=O)N(Cc4ccccc4)C(=O)[C@@H]3CC[C@@H]12,0.546,-0.369,-0.0506,-0.266,1.07,1.44,0.071,0.894,-0.0507,1.19 (inactive),0.292,0.18 (inactive),0.603 (inactive),-0.478 (inactive),-0.0093 (inactive),-0.0277,-0.157,0.925,0.293,1.88
CC(C)=CCCC(C)=CCON=C1C[C@@H](O)[C@@H](O)[C@@H]2[C@@H]3C(=O)N(C(C)(C)C)C(=O)[C@@H]3CC[C@H]12,-0.119,0.635,-0.0868,0.199,0.329,0.248,-0.0133,0.536,-0.849,0.0533 (inactive),0.158,0.232 (inactive),-0.625 (inactive),0.7 (inactive),0.871 (inactive),0.0957,0.0442,0.366,0.987,0.435
CC(=O)O[C@H]1C2=CO[C@H](C)[C@H]3[C@H]4C5=C([C@H](O)[C@H]6O[C@H]6C5=O)[C@H](OC4C)[C@@]23C(=O)[C@@H]2O[C@@H]21 (stereo not given in full),-0.497,0.121,-0.703,-0.331,-0.436,1.35,-0.837,0.0873,-0.515,-0.413 (inactive),0.25,-6.34 (inactive),0.298 (inactive),0.831 (inactive),16.6 (active),-0.458,-0.292,-0.119,-0.279,0.604
